Experimental data published in ChEMBL document CHEMBL1157539, “Thousands of chemical starting points for antimalarial lead identification” (Nature, 2010).
Over roughly 13,000 compounds, “IFI” has its median near 4; the highest 2% begin near 17. Shown is part of a subset that was picked to be rich in the highest values.

Test: GSK_TCMDC: Inhibition Frequency Index (IFI). The number of non-kinase HTS assays where a compound showed > 50 % inhibition, expressed as a percentage of the number of such assays in which the compound was tested
Format: functional

SMILES | IFI
Cc1ccc2[nH]c3c(NCCN(C)C)ncnc3c2c1 | 0%
CC(C)Oc1ccc(CCCON2C(=N)N=C(N)NC2(C)C)cc1 | 5.63%
O=C(Cn1c(SCc2cccc(F)c2F)cc(=O)c2ccccc21)N(CCCn1ccnc1)Cc1ccc(-c2ccc(C(F)(F)F)cc2)cc1 | 2.17%
CC(C)COc1ccc(Cl)cc1Cc1ccc(-c2nc3cc(CCN(C)C)ccc3[nH]2)o1 | 16%
CC(C)N1CCN(C(CN2CCN(CCCOc3ccc(-c4ccccc4)cc3)CC2)c2ccc(F)cc2)CC1 (centres undefined) | 20.3%
Cc1ccc(NC(=O)c2cnc(N3CCN(c4ccncc4)CC3)c(Cl)c2)cc1 | 11.9%
CCCCC(NCC)c1ccc(OCCOc2ccc(C(CCCC)NCC)cc2)cc1 (centres undefined) | 8.82%
CN1CCN(CCCN(Cc2cccc(-c3ccc(CNCCc4ccccc4)cc3)c2)C(=O)c2cccs2)CC1 | 11.3%
COc1ccc2ccccc2c1CCCCN1CCN(CC(c2ccc(F)cc2)N2CCN(C(C)C)CC2)CC1 (centres undefined) | 14.7%
c1ccc2cc(CNCCCN3CCN(CCCNCc4ccc5ccccc5c4)CC3)ccc2c1 | 11.7%
CCCCCCCN1CC[C@@H](CCCc2ccnc3ccc(OCCCCNC(N)=O)cc23)[C@@H](CC)C1 | 8.76%
Fc1ccc2[nH]c3c(NCCN4CCCCC4)ncnc3c2c1 | 1.4%
Cc1cc2nc(N/C(N)=N/C(=O)NC3CCCCC3)nc(C)c2cc1C | 9.38%
COc1ccc2ccccc2c1CCCCN1CCN(CC(c2ccc(F)cc2)N2CCN(C3CCCC3)CC2)CC1 (centres undefined) | 12.8%
CC(Cc1ccc(OCCN2CCN(c3cccc(C(F)(F)F)c3)CC2)cc1)NCC(O)c1cccc(C(F)(F)F)c1 (centres undefined) | 10.8%
CC(Cc1ccc(OCCN2CCN(c3ccc(Cl)cc3)CC2)cc1)NCC(O)c1cccc(C(F)(F)F)c1 (centres undefined) | 18.1%
O=C(Nc1ccc(Cl)cc1C(=O)Nc1cccc(F)c1)c1ccc([N+](=O)[O-])cc1 | 1.43%
O=C(/C=C/c1ccc(Cl)c(Cl)c1)NCCCCCN1CCCC(CNC(=O)Nc2ccc(C(F)(F)F)cc2)C1 (centres undefined) | 17.7%
N=C(NCCCc1ccccc1)c1cccc(C(=N)NCCCc2ccccc2)n1 | 1.47%
CN(c1ccc(NC(=O)Nc2cccc(Cl)c2)cc1)c1ccnc(N)n1 | 6.9%
Ic1cc(CNC2CCCCC2)ccc1OCc1cccc(COc2ccc(CNC3CCCCC3)cc2I)c1 | 10.1%
Clc1ccc(OCc2ccccc2)c(Cc2ccc(-c3nc4cnccc4[nH]3)o2)c1 | 12.2%
C=CCOC(=O)N1CCC(CNCc2cccc(-c3ccc(-c4nc5ccccc5[nH]4)s3)c2)C1 (centres undefined) | 6.73%

SMILES | IFI
CCc1ccc(CN2CCC(CNC(=O)c3cc(-c4cccc(Cl)c4)cs3)C2)cc1 (centres undefined) | 8.16%
CC(C)COc1ccc(Cl)cc1Cc1ccc(-c2nc3cc(CCN4CCCC4)ccc3[nH]2)o1 | 22.2%
CC(Cc1ccc(OCCN2CCN(c3ccccc3)CC2)cc1)NCC(O)c1cccc(Cl)c1F (centres undefined) | 12%
C=CCNC(CCCCC)c1ccc(OCCOc2ccc(C(CCCCC)NCC=C)cc2)cc1 (centres undefined) | 18.3%
Cc1[nH]cnc1CSCCN/C(=N\C#N)NCCCCCCCCN/C(=N/C#N)NCCSCc1nc[nH]c1C | 1.49%
COc1ccccc1NC(=O)c1cc(C(=O)c2cc(Cl)ccc2O)cn(-c2ccccc2OC)c1=O | 0.97%
Cc1cc([N+](=O)[O-])ccc1NC(=O)Nc1cccc(C(F)(F)F)c1 | 7.89%
O=C(/C=C/c1ccc(C(F)(F)F)cc1)NCCCCCN1CCCN(C(=O)Nc2ccc(Cl)c(Cl)c2)CC1 | 20.4%
Oc1ccc(CCNCCCCCCNCCc2ccc(Br)cc2)cc1O | 5.15%
Cc1sc(NC(=O)c2ccc([N+](=O)[O-])cc2Cl)c(C(N)=O)c1C | 0.75%
CC(C)COc1ccc(Cl)cc1Cc1ccc(-c2nc3cc(N4CCN(C)CC4)ccc3[nH]2)o1 | 17.2%
CN(c1ccccc1)c1ccnc(NC(=N)Nc2ccc(Cl)cc2)n1 | 18.4%
COc1ccc(CNCc2ccc(-c3ccc(-c4nc5cc(F)ccc5[nH]4)cc3)cc2)cc1 | 13.1%
N#Cc1cccc(CN2CCCN(Cc3ccc(C(=O)Nc4ccc(Cl)cc4)cc3)CC2)c1 | 7.87%
CN1CCN(CCc2ccc3nc(-c4csc(Cc5cc(Cl)ccc5OCc5ccccc5)n4)[nH]c3c2)CC1 | 10.2%
CC(C)CNCc1ccc(OCc2cccc(COc3ccc(CNCC(C)C)cc3I)c2)c(I)c1 | 8.89%
CC(C)(C)c1ccc(C(=O)NC2CCC(CCN3CCc4ccc(S(C)(=O)=O)cc4CC3)CC2)cc1C(F)(F)F (centres undefined) | 21.6%
Cc1[nH]c(C)c(-c2ccc(OCCSc3ccncc3)cc2)c(=O)c1Br | 3.7%
CC(C)c1ccc(NC(=O)NCC2CCCN(CCCCCNC(=O)/C=C/c3ccc(Cl)c(Cl)c3)C2)cc1 (centres undefined) | 12.1%
CC(C)COc1ccc(Cl)cc1Cc1nc(-c2nc3ccc(CN4CCCC4)cc3[nH]2)co1 | 16.1%
O=C(/C=C/c1ccc(Cl)c(Cl)c1)NCCCCCN1CCCC(CCCNC(=O)Nc2ccc(C(F)(F)F)cc2)C1 (centres undefined) | 11.3%
c1ccc2c(c1)cc(CNCCCN1CCN(CCCNCc3cc4ccccc4c4ccccc34)CC1)c1ccccc12 | 19.4%
CCn1c(-c2nonc2N)nc2c(-c3cccc(Cl)c3)ncc(OCCCNCCc3c[nH]cn3)c21 | 7.69%

SMILES | IFI
Cn1nccc1C(=O)NCCNCc1ccc(-c2ccc(-c3nc4cc(F)ccc4[nH]3)cc2)cc1 | 8.91%
Fc1ccc(C=NNc2nc3ccccc3[nH]2)cc1 | 1.42%
Cc1cccc2nc(-c3ccc(-c4cccc(CNCCN5CCNCC5)c4)cc3)[nH]c12 | 6.93%
COc1cc2nc(NCc3nc4ccccc4[nH]3)nc(N)c2cc1OC | 0%
Cc1ccc(-c2nn3c(O)c4c(nc3c2C)CCCC4)cc1 | 0.88%
O=C(/C=C/c1ccc(Cl)cc1)NCCCCCN1CCCN(C(=O)Nc2ccc(Cl)c(C(F)(F)F)c2)CC1 | 14.3%
O=C(/C=C/c1ccc(C(F)(F)F)cc1)NCCCCCN1CCN(C(=O)Nc2ccc(Cl)c(Cl)c2)CC1 | 13.7%
CC(C)COc1ccc(Cl)cc1Cc1nc(-c2nc3ccc(CN4CCCCC4)cc3[nH]2)co1 | 18.3%
CCCCCCCc1c(C)nc2cc(OC)ccc2c1O | 0%
CCCCCOc1ccc(C(O)C(CCC(CN2CCCCCC2)C(O)c2ccc(OCCCCC)cc2)CN2CCCCCC2)cc1 (centres undefined) | 12.9%
CN1CCN(c2ccc3[nH]c(-c4ccc(Cc5cc(Cl)ccc5OCc5ccccc5)o4)nc3c2)CC1 | 24.7%
COc1ccc2nccc([C@@H](O)CN3CCC(NCc4ccc5nc[nH]c(=O)c5c4)CC3)c2c1 | 0%
Nc1ccc(-c2nc3cc(C4=N[C@H]5CCCC[C@H]5N4)ccc3o2)cc1[N+](=O)[O-] | 1.41%
Oc1ccc2ccccc2c1C=NNc1nc(=Nc2ccccc2)nc(N2CCOCC2)[nH]1 | 3.68%
CCn1c(-c2nonc2N)nc2c(-c3cccc(NC(=O)Nc4ccccc4Cl)c3)ncc(OCCCN)c21 | 18.2%
COc1cc([N+](=O)[O-])ccc1NC(=O)c1cc(Cl)ccc1O | 35.6%
CCn1c(-c2nonc2N)nc2c(-c3cccc(NC(=O)Nc4cccc(OC)c4)c3)ncc(OCCCN)c21 | 15.6%
CCCCc1ccc(S(=O)(=O)Nc2ccc3c(c2)CCN(Cc2c[nH]c4cnccc24)CC3)cc1 | 19.4%
CS(=O)(=O)CCNCc1nc(-c2ccc3c(Nc4ccc(F)c(O)c4)ccnc3c2)cs1 | 3.73%
O=C(/C=C/c1ccc(Cl)c(Cl)c1)NCCCCCCN1CCCN(C(=O)Nc2ccc(C(F)(F)F)cc2)CC1 | 12.3%
COc1ccc2c(=NN=Cc3ccc(OC)c4ccccc34)cc(C)[nH]c2c1 | 2.14%
CN1CCCN(c2ccnc3cc4c(cc23)N(C(=O)c2ccc(Cl)cc2Cl)CC4)CC1 | 0.72%
CC(=O)c1ccc(NC(=O)Nc2ccc3nccc(N4CCN(C)CC4)c3c2)cc1 | 0%

SMILES | IFI
CCOc1ccc(C(Cc2ccccc2)NC(=O)c2cccnc2)cc1OCC (centres undefined) | 0.83%
CC(Cc1ccc(CN2CCN(Cc3ccccc3)CC2)cc1)NCC(O)c1cccc(C(F)(F)F)c1 (centres undefined) | 9.15%
CCN(CC)Cc1cccc(-c2cc3c(-c4ccc(C(=O)O)c(C(C)C)c4)ccnc3[nH]2)c1OC | 0%
O=C(/C=C/c1ccc(Cl)c(Cl)c1)NCCCCCCN1CCCN(C(=O)Nc2ccc(Cl)c(C(F)(F)F)c2)CC1 | 11.3%
N#CCOc1c(C2CCN(CCCCNC(=O)c3ccc(-c4ccc(C(F)(F)F)cc4)cc3)CC2)ccc2c1CCCC2 | 7.08%
CCN(CC)CCOc1ccc(N(Cc2ccc(C(C)(C)C)cc2)C(=O)c2ccc(Cc3ccccc3)cc2)cc1OC | 5.84%
c1ccc(CCNc2ncnc3c2[nH]c2ccccc23)cc1 | 23.9%
CCCCCCC(N)c1ccc(OCCCOc2ccc(C(N)CCCCCC)cc2)cc1 (centres undefined) | 24.5%
O=C(Nc1ccc(N2CCC(Nc3ccccn3)CC2)cc1)c1cnc(Cl)c(Cl)c1 | 17.4%
CC(C)COc1ccc(Cl)cc1Cc1ccc(-c2nc3cc(F)c(F)cc3[nH]2)o1 | 13.7%
Clc1cccc(Nc2ccc3c(N4CCCCC4)ncnc3n2)c1 | 8.33%
O=C(Nc1ccc([N+](=O)[O-])cc1Cl)c1cc(Br)cc(Cc2ccccc2)c1O | 16.2%
Cc1cc(NCCC(=O)Nc2ccccc2)nc(NCCOc2ccccc2)n1 | 4.88%
O=C(Nc1ccc([N+](=O)[O-])cc1Cl)c1cc2ccccc2cc1O | 12.8%
O=C(Nc1ccc(F)cc1)c1cnc(N2CCN(c3ccncc3)CC2)c(Cl)c1 | 8.51%
CCCCCCCNCc1c(O)ccc2c(CNCCCCCCC)c(O)ccc12 | 13.6%
O=C1Nc2cccc3c2C1(CCCCN1CCC(c2c(-c4ccc(F)cc4)[nH]c4ccccc24)CC1)CCC3 (centres undefined) | 7.91%
CCCCCC(NCCCC)c1ccc(OCCOc2ccc(C(CCCCC)NCCCC)cc2)cc1 (centres undefined) | 16.3%
CCNC(=O)Nc1ccc(N(C)c2ccnc(NC3CC3)n2)cc1 | 2.97%
CC(C)Oc1cc(-c2ccc(S(C)(=O)=O)cc2)nc(N(Cc2cccc(F)c2F)Cc2cccc(F)c2F)n1 | 0%
